Hits are enriched below; roughly 1% of the tested compounds scored in any of these assays.
PriA SSB inh = blocks PriA binding to SSB C-terminal tail. AlphaScreen SSBct-PriA binding, biotinylated peptide. inhibition, % at 33 µM. actives 0.6% (n = 430,000); in the data active = inhibition mostly above about 37%, no sharp cut-off; inactive = mostly below about 20%
ugtP null kill = compounds lethal to S. aureus RN4220 ugtP deletion mutant; OD600 growth, 16 h; growth inhibition, % (test concentration not listed); actives 0.54% (n = 330,000); AID 1259309; in the data active = growth inhibition above about 68%
RN4220 kill = kills Staphylococcus aureus RN4220; S. aureus RN4220 growth, OD600, 16 h; AID 1259311; inhibition, % (test concentration not listed); actives 0.33% (n = 330,000); in the data active = inhibition above about 85%
Hits are given with their value; n = inactive; x = no result given.

SMILES	PriA SSB inh	ugtP null kill	RN4220 kill
CNC(=O)c1ccsc1NC(=O)C1=COCCO1	n	x	x
CC1SCC(=O)N(CC(=O)Nc2ccc(Cl)cc2)C1=O (stereo not drawn)	n	x	x
COC(=O)c1cc(COc2ccc3oc(C)c(C(=O)OC(C)C)c3c2)c(C)o1	n	96	n
COc1cc(C(=O)Nc2nnc(-c3cc(C)n(C)n3)o2)cc(OC)c1OC	n	x	x
CCN(CC)S(=O)(=O)c1ccc(NC(=S)NC(=O)CC(C)C)cc1	n	89	n
COc1cc(S(=O)(=O)n2ccc(C)n2)c(C)cc1Br	n	x	x
CCCCCC1CCC(c2ccc(/C(N)=N/O)cc2)CC1 (stereo not drawn)	x	100	n
O=C(NCc1ccc2c(c1)OCO2)C1(c2cccs2)CCCC1	n	x	x
COC(=O)CC1=C(C(=O)OC)C2(C(=O)Nc3c(C)cccc32)C(C#N)=C(N)O1 (stereo not drawn)	n	94.5	97.3
O=c1ccc(-c2ccc([N+](=O)[O-])cc2)nn1-c1ccccc1	n	n	n
CC(=O)Nc1ccc(S(=O)(=O)N2CCC(c3nn(C)c(=O)n3C3CC3)CC2)cc1	n	x	x
O=C(NCCn1ncc2c(N3CCOCC3)ncnc21)C12CC3CC(CC(C3)C1)C2	n	x	x
COC(=O)C1CCN(c2c([N+](=O)[O-])cc(C(F)(F)F)cc2[N+](=O)[O-])CC1	59	n	n
COc1cccc(C2C(C(=O)c3cc4ccccc4o3)=C(O)C(=O)N2c2cc(C)on2)c1OC (stereo not drawn)	n	n	n
COC(=O)C1=C(C)OC(N)=C(C#N)C12C(=O)Nc1ccccc12 (stereo not drawn)	n	n	n
CSC1CC2CCC(C1)N2C(=O)c1cc2cc(F)ccc2s1 (stereo not drawn)	n	x	x
CC1=NN(c2ccc(C)cc2)C(=O)/C1=C/c1ccc(-c2cc([N+](=O)[O-])ccc2O)o1	n	85.0	n
CCOc1ccccc1NC(=O)Cn1c(C)cc(C)c(-c2nc(-c3ccc(F)cc3)no2)c1=O	n	x	x
CCN1/C(=C/c2cc[n+](CCCS(=O)(=O)[O-])c3ccccc23)Sc2ccccc21	x	n	n
O=C1C(c2ccccc2)=C(N2CC2)c2ccccc21	41.4	n	n
NC(=O)c1ccnc2nc[nH]c12	n	x	x
Cc1c(CCOC(=O)C23CC4CC(CC(C4)C2)C3)sc[n+]1Cc1ccccc1	n	n	n
c1ccc(CSc2ncnc3c2cnn3Cc2ccccc2)cc1	n	97.1	n
O=C(c1cc2cc(F)ccc2s1)N1C2CCC1CC(S(=O)(=O)c1ccccc1)C2 (stereo not drawn)	77.0	x	x
CCOC(=O)CN1CCN(c2nc3c(c(=O)[nH]c(=O)n3C)n2Cc2ccc(Cl)c(Cl)c2)CC1	n	x	x
SMILES	PriA SSB inh	ugtP null kill	RN4220 kill
O=C(Nc1ccc(-c2ccc3nnc(-c4ccccn4)n3n2)cc1)c1ccccc1Cl	82.0	x	x
CCN(c1ccc(NS(=O)(=O)c2cc(Cl)ccc2Cl)cc1)C(C)C	39.6	n	n
O=C(c1ccccc1F)N1CCC(CSCc2ccco2)CC1	n	x	x
CCC(=O)OCCNc1cc(Sc2nc3ccccc3s2)c2nonc2c1[N+](=O)[O-]	n	n	n
Cc1c(CCOC(=O)C23CC4CC(CC(C)(C4)C2)C3)sc[n+]1Cc1ccccc1	n	100	n
COc1cc(C2C(C(=O)c3cc4ccccc4o3)=C(O)C(=O)N2c2cc(C)on2)cc(OC)c1OC (stereo not drawn)	n	x	x
CCn1c(-c2nc(C(=O)N3CCNC(=O)C3)cs2)cc2ccccc21	n	x	x
CC1CCN(c2cc(N3CCc4ccccc4C3)c(F)cc2[N+](=O)[O-])CC1	n	x	x
COc1cccc(-c2coc3c(C)c4oc(=O)c(CCC(=O)O)c(C)c4cc23)c1	n	100.4	100.4
COc1ccccc1Nc1ncccc1[N+](=O)[O-]	60	n	n
Cc1ccc(C)c(NC(=O)C(C)Oc2ccc(F)cc2)c1 (stereo not drawn)	n	x	x
COc1cccc(-c2coc3cc4oc(=O)c(CCC(=O)O)c(C)c4cc23)c1	n	n	n
Cc1ccc(S(=O)(=O)N2C(c3ccc(Cl)cc3)CC=C(C(=O)O)C2c2ccc(F)cc2)cc1 (stereo not drawn)	x	93.4	n
COc1ccccc1C(CNc1ncccc1[N+](=O)[O-])N(C)C (stereo not drawn)	n	n	n
COc1ccc(-c2coc3cc4oc(=O)c(CC(=O)O)c(C)c4cc23)cc1	n	n	n
O=S(=O)(c1ccc2c(c1)CCCC2)N1CC(Oc2nccs2)C1	n	x	x
O=C(NN=Cc1cccc(Oc2ccccc2)c1)c1ccc(O)cc1O	n	n	n
COc1ccc(-c2oc3ccc(-c4cc(OC)c(OC)c(OC)c4)cc3c2-c2ccc(OC)cc2)cc1	n	n	n
